We go through 9 compounds from PubChem BioAssay (NCATS).

The target in experiment [1] is T1, Hexokinase-4 (Homo sapiens) + Glucokinase regulatory protein (Homo sapiens) (UniProt P35557+Q14397). In words: qHTS assay for inhibitors of recombinant human GCK-GKRP interaction: Diaphorase-coupled assay (AID 743205; active = well fitted curve in the direction sought with a large enough effect; an effect the other way counts as inactive or inconclusive). Summed up:
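GST-GCK (10 nM) with FLAG-GKRP (10 nM), 5 mM glucose and 0.4 mM ATP in pH 7.6 Hepes; compounds preincubated 20 min with substrate. G6PDH/diaphorase coupling converts resazurin to resorufin, read kinetically (ex 525/em 590 nm) for 30 min.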
Background: qHTS replaces the single test concentration by a dilution series.

The target in experiment [2] is T1, Hexokinase-4 (Homo sapiens) + Glucokinase regulatory protein (Homo sapiens). Nature of the experiment: qHTS assay for inhibitors of recombinant human GCK-GKRP interaction: ADP-Glo assay (AID 743206; active = well fitted curve in the direction sought with a large enough effect; an effect the other way counts as inactive or inconclusive;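 note: plate controls were DMSO plus enzyme for no effect and no enzyme for full effect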). Summed up: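 GST-GCK and FLAG-GKRP (15 nM each in the dispensed mix, with 2 uM S6P) react with 0.4 mM ATP and 5 mM glucose (final) in Hepes pH 7.6 for 60 min at room temperature. ADP is measured by ADP-Glo luminescence.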

Experiment [3] shares this target. In words: qHTS assay for inhibitors of recombinant human GCK-GKRP interaction: HTRF assay (AID 743207; active = well fitted curve in the direction sought with a large enough effect; an effect the other way counts as inactive or inconclusive;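 note: 0% = DMSO with GCK present and -100% = DMSO wells lacking GCK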). In a few lines: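 GST-GCK and FLAG-GKRP (5 nM each) were combined with 2 uM S6P in pH 7.1 Hepes/MgCl2/KCl/DTT buffer, then compound and anti-FLAG XL665/anti-GST K antibodies were added. After 60 min at room temperature, HTRF 665/615 nm emission was read.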
The nature of experiment [4]: qHTS profiling of the MIPE4 collection as inhibitors of Plasmodium falciparum (3D7) proliferation (AID 743344). The note with it: P. falciparum 3D7 in erythrocytes, SYBR Green DNA fluorescence, 72 h; at 28.5 µM (top of the series) unless noted. Summed up: (§1)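 Erythrocytes infected with P. falciparum (0.3% parasitemia, 2.5% hematocrit) incubated with compounds 72 h at 37 C, 5% CO2. Lysis with saponin/Triton buffer containing SYBR Green I, overnight at room temperature in the dark; DNA fluorescence (485/535 nm) normalised to 0.29 uM artemisinin and DMSO.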

Experiment [5] can be described thus: qHTS profiling of the MIPE4 collection as inhibitors of Plasmodium falciparum (DD2) proliferation (AID 743345). The following applies: P. falciparum Dd2 in erythrocytes, SYBR Green DNA, 72 h; at 28.5 µM (top of the series) unless noted. In a few lines:
as §1

Experiment [6] is described as follows: qHTS profiling of the MIPE4 collection as inhibitors of Plasmodium falciparum (DD2) proliferation (Rep 2) (AID 743346). The following applies: P. falciparum Dd2 in erythrocytes, SYBR Green DNA, 72 h; at 28.5 µM (top of the series) unless noted. Summed up: as §1
Experiment [7] in a line: qHTS profiling of the MIPE4 collection as inhibitors of Plasmodium falciparum (HB3) proliferation (AID 743347).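 Note: plate controls were DMSO vehicle wells for no effect and artemisinin wells for full effect.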 The following applies: P. falciparum HB3 in erythrocytes, SYBR Green DNA, 72 h; at 28.5 µM (top of the series) unless noted. Summed up:
as §1

Experiment [8] is described as follows: High-throughput drug toxicity screening in the BPDCN cell line Gen2.2 (AID 1224824).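 Note: cells exposed to compounds for 48 h before reading.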 The following applies: Gen2.2 BPDCN cells; at 45.8 µM (top of the series) unless noted. In a few lines:
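Gen2.2 cells (500/well) in phenol red-free RPMI with 10% FBS were exposed to compounds for 48 h at 37 °C, 5% CO2. Viability was read by CellTiter-Glo luminescence and normalized to DMSO (100%) and 9.2 uM bortezomib (0%).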

Experiment [9] is described as follows: High-throughput drug toxicity screening in the BPDCN cell line Cal-1 (AID 1224825). The following applies: Cal-1 BPDCN cell viability, qHTS; at 45.8 µM (top of the series) unless noted. Summed up:
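Exponentially growing Cal-1 cells, 500 per well in phenol red-free RPMI with 10% FBS, were exposed to compounds for 48 h at 37 °C, 5% CO2. Viability was read by CellTiter-Glo luminescence and normalised to DMSO (100%) and 9.2 uM bortezomib (0%).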

The nature of experiment [10]: qHTS assay for measurement of the activity of small molecule inhibitors on Zika virus induced Caspase-3 activity in human iPSC derived neural progenitor cells (hNPCs) (AID 1224857; active = well fitted curve in the direction sought with a large enough effect; an effect the other way counts as inactive or inconclusive; note: nearly all actives have a fitted effect of over 65% in size; note: potency is the fitted concentration of half-maximal effect). Summed up:
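Pretreat hNPCs with compound 1 h; infect ZIKV 2 FFU/cell; 6 h 37 C, 5% CO2; Caspase-Glo 3/7, 30 min RT; luminescence; normalize to no-virus and virus-only wells.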

A short description of experiment [11]: qHTS Screen of the MIPE 4.0 Collection Against Ewings Sarcoma (RDES) (AID 1259252; active = well fitted curve in the direction sought with a large enough effect; an effect the other way counts as inactive or inconclusive; note: nearly all actives have a fitted effect of over 35% in size; note: potency is the fitted concentration of half-maximal effect). Summed up: (§2)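 Compound titrations go onto adherent log-phase cells 4 h after seeding, incubate 48 h at 37C, then CellTiter-Glo luminescence reports viability relative to DMSO and cell-free controls.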
Experiment [12] in a line: qHTS Screen of the MIPE 4.0 Collection Against Ewings Sarcoma (EW8) (AID 1259255; active = well fitted curve in the direction sought with a large enough effect; an effect the other way counts as inactive or inconclusive; note: nearly all actives have a fitted effect of over 35% in size; note: potency is the fitted concentration of half-maximal effect;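 for viability: 100% = DMSO-treated cells and 0% = medium-only wells without cells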). Summed up:
as §2

Experiment [13] in a line: qHTS assay for measurement of the activity of small molecule inhibitors on Zika virus induced Caspase-3 activity in human astrocytoma cells (AID 1224859; active = well fitted curve in the direction sought with a large enough effect; an effect the other way counts as inactive or inconclusive;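 note: plate controls were ZIKV-infected untreated cells for no effect and uninfected cells for full effect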). In a few lines:
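Human SNB-19 astrocytoma cells in RPMI 1640 with 10% FBS receive compound one hour ahead of Zika virus at 2 FFU/cell. After 6 h infection, caspase-3/7 activity is detected by Caspase-Glo luminescence.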

Experiment [14] can be described thus: qHTS Assay for Identifying Gametocytocidal Compounds (AID 743244; active = well fitted curve in the direction sought with a large enough effect; an effect the other way counts as inactive or inconclusive;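 note: % is set by controls: 0 for no effect and ±100 for the full control effect; actives lower the fluorescent signal which means gametocytes are killed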). The note with it: P. falciparum 3D7 stage III-V gametocytes, alamarBlue, 72 h; max response: stronger effect = lower value. In a few lines: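 Compounds are pinned into medium, gametocytes (stage III–V, 3D7, 20,000 cells/well) added, and plates held 72 h at 37 °C in 5% CO2. AlamarBlue follows for 24 h before fluorescence reading.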

Experiment [15] can be described thus: qHTS profiling for inhibitors of Plasmodium falciparum (3D7) proliferation (AID 743322).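 Note: infected erythrocytes exposed to compound for 72 h before lysis; 100% = DMSO vehicle wells and 0% = 0.29 µM artemisinin.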 The note with it: P. falciparum 3D7 proliferation; at 28.7 µM (top of the series). In a few lines: as §1
The nature of experiment [16]: qHTS profiling for inhibitors of Plasmodium falciparum (DD2) proliferation (AID 743323). The note with it: lower = more inhibition; at 28.7 µM (top of the series). In a few lines: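 Parasite proliferation measured via DNA-dye fluorescence, as uninfected erythrocytes lack DNA. Cultures at 0.3% parasitemia and 2.5% hematocrit incubated 72 h with compound; signal scaled between vehicle and 0.29 uM artemisinin wells.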

A short description of experiment [17]: qHTS profiling for inhibitors of Plasmodium falciparum (HB3) proliferation (AID 743324; active = well fitted curve in the direction sought with a large enough effect; an effect the other way counts as inactive or inconclusive;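 note: 100% = DMSO vehicle wells and 0% = artemisinin-treated control wells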). The following applies: Plasmodium falciparum HB3 blood-stage proliferation; at 28.7 µM (top of the series). Summed up: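 P. falciparum HB3 grown in erythrocytes (0.3% parasitemia, 2.5% hematocrit final) with compound for 72 h at 37 C, 5% CO2. Parasite DNA detected by SYBR Green after saponin/triton lysis overnight; normalized to 0.29 uM artemisinin and DMSO.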

Experiment [18] can be described thus: qHTS Screen of the MIPE 4.0 Collection Against Ewings Sarcoma (TC71) (AID 1259253; active = well fitted curve in the direction sought with a large enough effect; an effect the other way counts as inactive or inconclusive; note: nearly all actives have a fitted effect of over 40% in size; note: potency is the fitted concentration of half-maximal effect). Summed up: as §2

Values joined by “and” are separate entries in the source; they are usually repeats but may differ in a detail not shown here. Equal values may be shown once. Records with an inconclusive call do not appear. Active and inactive are the calls of the source. Unless noted, the rule behind the calls is not given here.

T1 sequence (P35557 whole entry, looked up): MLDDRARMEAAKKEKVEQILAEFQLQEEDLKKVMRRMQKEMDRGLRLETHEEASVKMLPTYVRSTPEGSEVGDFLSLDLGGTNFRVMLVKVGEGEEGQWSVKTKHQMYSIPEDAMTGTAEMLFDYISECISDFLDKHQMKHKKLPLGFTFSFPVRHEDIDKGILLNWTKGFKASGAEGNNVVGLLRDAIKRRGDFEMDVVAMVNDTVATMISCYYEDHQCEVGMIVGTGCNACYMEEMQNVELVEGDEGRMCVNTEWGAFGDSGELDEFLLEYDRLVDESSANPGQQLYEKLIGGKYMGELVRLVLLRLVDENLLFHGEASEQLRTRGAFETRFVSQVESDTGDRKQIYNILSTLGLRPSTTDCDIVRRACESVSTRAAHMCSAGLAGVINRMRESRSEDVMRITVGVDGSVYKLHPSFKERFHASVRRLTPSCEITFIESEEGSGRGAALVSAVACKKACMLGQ
T1 sequence (Q14397 whole entry, looked up): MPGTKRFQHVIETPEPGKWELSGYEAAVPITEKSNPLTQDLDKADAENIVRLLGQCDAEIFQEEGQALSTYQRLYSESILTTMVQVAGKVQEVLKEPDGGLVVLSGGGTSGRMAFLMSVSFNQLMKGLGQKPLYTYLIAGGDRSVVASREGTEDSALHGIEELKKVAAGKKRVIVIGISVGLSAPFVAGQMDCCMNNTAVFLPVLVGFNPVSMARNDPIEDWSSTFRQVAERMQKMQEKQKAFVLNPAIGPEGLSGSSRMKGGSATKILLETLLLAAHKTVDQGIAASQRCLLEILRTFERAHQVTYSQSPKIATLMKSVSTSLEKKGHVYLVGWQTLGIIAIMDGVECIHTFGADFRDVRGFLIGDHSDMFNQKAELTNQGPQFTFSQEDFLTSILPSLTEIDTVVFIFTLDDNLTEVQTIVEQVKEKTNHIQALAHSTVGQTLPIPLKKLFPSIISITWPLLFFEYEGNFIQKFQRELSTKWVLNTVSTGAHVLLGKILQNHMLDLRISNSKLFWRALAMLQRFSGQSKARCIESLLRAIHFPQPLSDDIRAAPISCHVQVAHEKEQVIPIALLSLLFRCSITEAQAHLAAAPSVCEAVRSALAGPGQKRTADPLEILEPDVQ

As for `COc1cccc(-c2cc(=O)c3ccccc3o2)c1N`, the outcome in experiment [1], in [2] and in experiment [3] was inactive. Also, in [4], the parasite growth, % of DMSO control stood at 73.4%. In addition, the parasite growth remaining, % of DMSO control (lower = more inhibition) in [5] turned out to be 91.1%. This compound registered a parasite growth, % of control (lower = inhibition) in [6] of 87.6%. The growth, % of control in experiment [7] was 60%. Also, the cell viability, % of control (lower = more cytotoxic) in experiment [8] stood at 45.3%. For the same compound, the viability (% of control) in experiment [9] came out at 9.08%. Also, the Potency in experiment [10] was 18.7 µM (active). Further, the Potency result in experiment [11] and in experiment [12] was “inactive” throughout.
With `CNC1CCC(N(Cc2cccc(-c3ccncc3)c2)C(=O)c2sc3c(F)ccc(F)c3c2Cl)CC1` (stereo not drawn), in [4], the parasite growth, % of DMSO control was 4.87%. Further, the parasite growth, % of control (lower = inhibition) in [6] worked out at 23.7%. Besides, the growth, % of control in experiment [7] was 6.39%. The cell viability, % of control (lower = more cytotoxic) in experiment [8] came out at 0.6%. In addition, the viability (% of control) in experiment [9] came to 0.705%. The Potency result in experiment [10] and in experiment [13] was “inactive” throughout.
In the case of `N[C@@]1(C(=O)O)CS(=O)(=O)[C@H]2[C@H](C(=O)O)[C@H]21`, in experiment [5], the parasite growth remaining, % of DMSO control (lower = more inhibition) turned out to be 88.4%. Besides, the growth, % of control in [7] was determined as 59.7%. In addition, the cell viability, % of control (lower = more cytotoxic) in experiment [8] was 78.4%. Also, the viability (% of control) in experiment [9] turned out to be 76%. In addition, the Potency entry in experiment [10] and in experiment [13] was “inactive” throughout.
For the compound `Cc1nnc(C(C)C)n1C1C[C@H]2CC[C@@H](C1)N2CC[C@H](NC(=O)C1CCC(F)(F)CC1)c1ccccc1` (stereo partly drawn), the parasite growth remaining, % of DMSO control (lower = more inhibition) in experiment [5] is 100%. The compound further came in with a parasite growth, % of control (lower = inhibition) in [6] of 55.4%. Further, the growth, % of control in experiment [7] amounted to 92.4%. Moreover, the cell viability, % of control (lower = more cytotoxic) in [8] is 75.3%. Moreover, in [9], the viability (% of control) is 104%. Also, the Potency entry in experiment [10] and in experiment [13] was “inactive” throughout.
Consider `CC(=O)Nc1ccc([C@H](C)C(=O)Nc2ncc(C(C)C)s2)cc1`, for which the max response in experiment [14] is 12.4% (inactive). For the same compound, the remaining parasite growth % (stronger effect = lower value) in [15] amounted to 95.5%. The activity, percent of control in experiment [16] was determined as 101%. Besides, in experiment [17], the remaining proliferation (% of control), lower = more inhibition came out at 93.4%. The parasite growth, % of DMSO control in experiment [4] was determined as 5.36%. The parasite growth remaining, % of DMSO control (lower = more inhibition) in experiment [5] was found to be 104%. This compound also yielded a growth, % of control in experiment [7] of 2.84%. Besides, in [8], the cell viability, % of control (lower = more cytotoxic) was determined as 7.33%. Also, the viability (% of control) in experiment [9] is 6.1%. Besides, the Potency is 14.8 µM (active) in [10], 2.96 µM (active) in experiment [11], 2.96 µM (active) in [18] and 5.9 µM (active) in experiment [12].
Consider `O=C(Nc1ccccc1-c1cn2c(CN3CCNCC3)csc2n1)c1cnc2ccccc2n1`, for which the remaining parasite growth % (stronger effect = lower value) in experiment [15] was -2.01% and -0.108%. Moreover, the activity, percent of control in [16] was -0.76% and -0.434%. Further, the remaining proliferation (% of control), lower = more inhibition in [17] was -2.58% and -1.42%. Moreover, the parasite growth, % of DMSO control in [4] was 5.22%. In experiment [7], the growth, % of control came to 3.22%. For the same compound, the cell viability, % of control (lower = more cytotoxic) in [8] was 2.56%. In addition, in experiment [9], the viability (% of control) worked out at 1.48%. The Potency in experiment [10] is 18.7 µM (active); in [18], 23.5 µM (active).
In the case of `CCC(CC)[C@H](NC(C)=O)[C@@H]1[C@H](O)[C@@H](C(=O)O)C[C@@H]1N=C(N)N`, the growth, % of control in experiment [7] was determined as 97.8%. The cell viability, % of control (lower = more cytotoxic) in experiment [8] stood at 81.8%. Further, the viability (% of control) in experiment [9] was determined as 105%. Also, the Potency result in [10], in experiment [11], in experiment [18] and in experiment [12] was “inactive” in each case.
`NC1CCC(Nc2nc(Nc3ccc(C(=O)N4CCCCC4)cc3)c3ncn(-c4cccc(F)c4)c3n2)CC1` (stereo not drawn) registered a parasite growth, % of DMSO control in experiment [4] of 113%. In experiment [5], the parasite growth remaining, % of DMSO control (lower = more inhibition) is 89.1%. Besides, in experiment [6], the parasite growth, % of control (lower = inhibition) stood at 47.7%. The compound further came in with a growth, % of control in experiment [7] of 71.8%. Moreover, the cell viability, % of control (lower = more cytotoxic) in [8] is 208%. For the same compound, the viability (% of control) in experiment [9] is 101%. The Potency in [10] was 16.6 µM (active). For the same compound, the Potency result in experiment [11], in experiment [18] and in [12] was “inactive” throughout.
In the case of `CCN(CC)CCOc1ccc(C(=C(Cl)c2ccccc2)c2ccccc2)cc1`, the parasite growth remaining, % of DMSO control (lower = more inhibition) in experiment [5] came to 9.72%. In experiment [6], this compound registered a parasite growth, % of control (lower = inhibition) of 6.97%. The same compound showed a growth, % of control in [7] of 9.51%. Moreover, in experiment [8], the cell viability, % of control (lower = more cytotoxic) came out at 136%. Also, the viability (% of control) in experiment [9] was 50.6%. For the same compound, the Potency entry in experiment [10] and in [13] was “inactive” in each case.
